High-throughput results: PubChem BioAssay, several laboratories
GC-B act: GC-B (human) receptor activation; activation, % at 10 µM; HEK293-GC-B cells, CNP EC30, cGMP TR-FRET; 0% at EC30 CNP, 100% saturating CNP; AID 1920062; P20594; hit rate 0.11% among 370,000;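 active = activation at 10 µM reaching about 35% in either raw or pattern-adjusted values, limit read from the data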
PLC-beta3 inh: inhibitors of human phospholipase C beta3; Purified PLC-beta3, fluorogenic substrate, fluorescence; inhibition, % at 12.2 µM; hit rate 0.18% among 370,000; in the data active = inhibition above about 11%;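 note: 0% = median of compound wells on plate and 100% = full blocker control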
Target sequence (Q01970 whole entry, looked up): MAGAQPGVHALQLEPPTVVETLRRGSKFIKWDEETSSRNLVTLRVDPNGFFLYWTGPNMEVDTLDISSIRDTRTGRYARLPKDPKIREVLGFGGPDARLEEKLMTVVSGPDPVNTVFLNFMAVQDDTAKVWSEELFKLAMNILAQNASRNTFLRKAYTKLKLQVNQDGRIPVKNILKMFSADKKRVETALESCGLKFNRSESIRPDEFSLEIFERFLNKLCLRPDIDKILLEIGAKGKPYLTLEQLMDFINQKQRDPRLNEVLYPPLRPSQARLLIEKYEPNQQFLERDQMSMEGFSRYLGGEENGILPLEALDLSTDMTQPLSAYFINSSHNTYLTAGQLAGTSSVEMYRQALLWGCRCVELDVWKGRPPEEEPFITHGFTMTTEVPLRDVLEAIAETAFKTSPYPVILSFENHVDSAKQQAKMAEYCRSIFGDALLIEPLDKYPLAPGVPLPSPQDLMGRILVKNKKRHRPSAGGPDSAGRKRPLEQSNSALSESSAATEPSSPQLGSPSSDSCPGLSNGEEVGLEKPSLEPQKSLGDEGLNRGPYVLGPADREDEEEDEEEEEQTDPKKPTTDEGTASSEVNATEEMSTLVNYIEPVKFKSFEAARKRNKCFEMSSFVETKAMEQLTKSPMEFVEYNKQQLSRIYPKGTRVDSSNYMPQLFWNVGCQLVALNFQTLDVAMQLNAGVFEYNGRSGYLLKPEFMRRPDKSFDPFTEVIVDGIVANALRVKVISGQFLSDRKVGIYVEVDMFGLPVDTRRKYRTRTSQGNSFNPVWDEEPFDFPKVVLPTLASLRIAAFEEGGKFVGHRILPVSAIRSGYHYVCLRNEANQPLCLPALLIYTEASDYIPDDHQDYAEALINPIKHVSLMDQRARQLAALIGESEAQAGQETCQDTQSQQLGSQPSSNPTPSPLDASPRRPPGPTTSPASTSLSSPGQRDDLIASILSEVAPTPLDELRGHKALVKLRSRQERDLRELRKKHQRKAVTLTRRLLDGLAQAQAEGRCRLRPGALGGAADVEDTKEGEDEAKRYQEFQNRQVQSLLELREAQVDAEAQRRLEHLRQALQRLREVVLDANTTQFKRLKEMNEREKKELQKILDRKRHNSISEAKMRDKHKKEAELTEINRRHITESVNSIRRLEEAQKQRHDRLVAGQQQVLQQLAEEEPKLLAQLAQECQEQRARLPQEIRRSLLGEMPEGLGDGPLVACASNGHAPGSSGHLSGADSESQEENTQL
PLC-gamma1 inh: blocks human PLC-gamma1 enzyme activity; P19174; purified PLC-gamma1, fluorogenic substrate, fluorescence; inhibition, % at 12.2 µM; hit rate 0.84% among 370,000; AID 720700; in the data active = inhibition above about 9.5%
GC-A act: GC-A (human) enzyme activation | HEK293 GC-A cells, cGMP TR-FRET, EC30 ANP; 0% at EC30 ANP, 100% saturating ANP | activation, % at 10 µM | hit rate 0.14% among 370,000 | AID 1671463; in the data active = activation above about 40%
Rce1 inhib: blocks yeast Ras-converting enzyme; yeast membranes, quenched prenylated peptide cleavage fluorescence; calls only; hit rate 0.27% among 290,000; AID 2563;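 active = fall in fluorescence gain of 50% or more versus controls, with final raw signal at or below 3038400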;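 note: plate controls were neutral control wells for no effect and wells lacking membranes for full effect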
PfM18AAP inh: PfM18AAP enzyme inhibition; recombinant PfM18AAP, H-Glu-NHMec fluorogenic cleavage; inhibition, % at 7.35 µM; hit rate 1.2% among 290,000;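 active = inhibition above the campaign mean inhibition over all tested compounds plus 3 SD, cut at about 28% in these data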;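 note: 0% = plate median of test compound wells and 100% = 2 mM ZnCl2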
Starred values were filed as active, the others as inactive; i = inactive; nt = not tested or not shown; + = active, no number; ! = not confirmed by another sample. A selection: hits, their analogues and other compounds. The true share with any hit is near 2.2%.

SMILES | GC-B act | PLC-beta3 inh | PLC-gamma1 inh | GC-A act | Rce1 inhib | PfM18AAP inh
COc1ccc2c(c1)C1OCCNC1CC2 (stereo unspecified) | 1 | 1 | -1 | 0 | nt | nt
CCOP(=S)(OCC)Oc1cc(C)oc(=O)c1 | 3 | 2 | 3 | 0 | i | -26
COc1ccc2c3c([nH]c2c1)C(C)=NCC3 | -1 | i | i | 7 | + | 4
CCCCn1c(=O)c(C=Nc2cccnc2Cl)c(O)n(CCCCl)c1=O | -3 | -1 | 2 | -4 | + | 3
Cc1ccccc1CCC[C@H](CC1CCCCC1)CN(C)C(=O)Oc1ccccc1 | -1 | 2 | 0 | -4 | nt | nt
CCN(CC)c1ccc(/C=C/[N+](=O)[O-])cc1 | -11 | -11 | -6 | 2 | i | 23
COc1cc(/C=C(/C)[N+](=O)[O-])ccc1OCc1ccccc1Cl | nt | nt | nt | nt | i | 30*
CCOc1c(Cl)cc(CNCCc2c[nH]c3ccccc23)cc1OC | -12 | -10 | 2 | -13 | i | 1
COC(=O)c1c(C)n(Cc2ccccc2)c2ccc(O)cc12 | 5 | -4 | -2 | 80* | i | 24
c1cncc(-c2ccc3n2Cc2cnnn2-c2ccccc2-3)c1 | 1 | -409 | -339 | -1 | nt | nt
O=C(CN1C(=O)[C@@H](Cc2ccccc2)N=C(c2ccccc2)c2ccccc21)NC1CCCCC1 | -27 | 0 | 1 | -21 | nt | nt
COc1ccccc1N1C(=O)NC(=O)/C(=C\c2cnn(-c3ccccc3)c2)C1=O | 11 | -5 | 0 | 52* | i | 2
CCOC(=O)[C@@H]1[C@H]2COc3ccc(Br)cc3[C@@H]2N2C(=O)N(c3cccc(C)c3)C(=O)[C@]12C | -6 | 3 | 0 | -2 | + | 0
N=c1c2c(-c3ccccc3)c(-c3ccccc3)n(Cc3ccccc3)c2ncn1C1CCC(O)CC1 (stereo unspecified) | -9 | -3 | -2 | -25 | nt | nt
CC(=O)OCC[N+](C)(C)C | -12 | -1 | -1 | -9 | +! | -7
CCOc1ccc(C2C(C#N)=C(N)Oc3c2c(=O)oc2ccccc32)cc1 (stereo unspecified) | 1 | -6 | -5 | -9 | + | 6
COC(=O)C1(N(C)c2ccccc2)CCN(Cc2ccccc2)CC1 | 1 | 0 | -3 | 4 | nt | nt
CCOC(=O)CNC(=O)N1Cc2cc(Br)ccc2-n2nncc2C1 | 2 | 1 | 1 | 2 | nt | nt
C[n+]1ccc(-c2ccccc2)c2ccccc21 | 2 | -137 | -96 | 3 | + | nt
CCOP(=S)(OCC)Oc1cc(C)nc(C(C)C)n1 | 74* | 2 | -5 | 2 | nt | nt
O=C(NC1CCCCC1)Oc1cc2oc(=O)sc2cc1Cl | 7 | 4 | 5 | 11 | i | 31*
Clc1ccc(C[n+]2c(-c3ccccc3)cc(-c3ccccc3)cc2-c2ccccc2)cc1 | -21 | -196 | -171 | -22 | + | nt
NC(=S)c1cn(C2OC(CO)C(O)C2O)c2ncnc(N)c12 (stereo unspecified) | 1 | 2 | 2 | -7 | i | 40*
CC(=O)c1c(C)n(Cc2ccccc2)c2ccc(O)cc12 | 15 | -14 | -4 | 74* | i | 13
c1cc2c(cc1[C@H]1OC[C@H]3[C@@H]1CO[C@H]3c1ccc3c(c1)OCO3)OCO2 | 1 | 0 | 2 | 0 | nt | nt
SMILES | GC-B act | PLC-beta3 inh | PLC-gamma1 inh | GC-A act | Rce1 inhib | PfM18AAP inh
Cc1ccc2nc(-c3ccc(CN4CCC(n5nnc6ccccc65)CC4)cc3)c(-c3ccccc3)nc2c1 | 13 | -76 | -61 | 0 | nt | nt
CCOC(=O)c1c(C)n(Cc2ccccc2)c2ccc(O)cc12 | 5 | -11 | -5 | 86* | i | 7
N#CC1=C(N)Oc2cc(O)ccc2C1c1ccc2c(c1)OCO2 (stereo unspecified) | 7 | -2 | 0 | 44* | i | 18
Nc1ccc(N=Nc2ccccc2)cc1 | -9 | -3 | 1 | 10 | i | -1
O=C1NC(=O)N(Cc2ccccc2)C(=O)/C1=C/c1cnn(-c2ccccc2)c1 | nt | nt | nt | nt | i | 9
COc1cccc(-n2c(/C=C/c3ccc(O)c(O)c3)nc3ccccc3c2=O)c1 | 34 | i | i | 7 | i | 57*
CCOc1cc(CNCCc2c[nH]c3ccccc23)cc(Cl)c1OCC | -4 | 12* | 12* | -1 | i | -15
CN1C(=O)C(=Cc2ccc(N3CCCCC3)o2)C(=O)N(C)C1=S | -4 | 1 | -1 | 0 | i | -6
CC[C@H](C(N)=O)N1CCCC1=O | 4 | 4 | 1 | 2 | nt | nt
C=CCn1c(=O)c(C=Nc2cccc([N+](=O)[O-])c2)c(O)n(CCCC)c1=O | -4 | -1 | 0 | 5 | i | -7
O=C(O)c1cccc2c1NC(C(=O)O)C1CC(Sc3ccccc3[N+](=O)[O-])C(Cl)C21 (stereo unspecified) | -27 | -2 | 19* | -12 | nt | 20
O=C(NC(Cc1ccccc1)P(=O)(O)Oc1ccccc1)OCc1ccccc1 (stereo unspecified) | 1 | 1 | 4 | 1 | nt | nt
CC(=O)c1ccc2c(c1)C1C(Cl)C(Sc3ccccc3[N+](=O)[O-])CC1C(C(=O)O)N2 (stereo unspecified) | -14 | -4 | 1 | -44 | nt | -12
COc1ccc(-n2c(/C=C/c3ccc(O)cc3)nc3ccccc3c2=O)cc1 | 8 | -399 | -343 | -5 | i | 11
CCn1nc(/C=C/c2ccccc2)nc2c(=O)n(C)c(=O)nc1-2 | 12 | -9 | 43* | 2 | i | 8
CN1CC[C@@H]2CN[C@H](c3ccccc3Br)C[C@@H]21 | 4 | 5 | -2 | -1 | nt | nt
S=P(c1ccccc1)(c1ccccc1)c1cnc2ccccn12 | -7 | 1 | 5 | -3 | nt | nt
COc1cc2c(cc1OC)[C@H]1C(=O)c3ccc4c(c3O[C@H]1CO2)C[C@@H](C(C)(C)O)O4 | 3 | -31 | -23 | 56* | nt | nt
O=C(CNC(=O)OCc1ccccc1)NC(Cc1ccccc1)P(=O)(Oc1ccccc1)Oc1ccccc1 (stereo unspecified) | -14 | -2 | 2 | -9 | nt | nt
O=C(CN1C(=O)CN=C(c2ccccc2)c2cc(Cl)ccc21)NC1CCCCC1 | -13 | 0 | -1 | -11 | nt | nt
CCN1CCN(CC(=O)c2c(C)n(Cc3ccccc3)c3ccc(OC)cc23)CC1 | -4 | -8 | -5 | 5 | i | -3
Cc1cc(N=Nc2ccccc2C)ccc1N | -11 | 1 | 9.6* | 6 | i | nt
CC(C)(C)OC(=O)NCCCCC(N)[P+](=O)O (stereo unspecified) | 0 | -1 | -5 | 2 | nt | nt
CN1C(=O)C(=Cc2ccc(SC3CCCCC3)o2)C(=O)N(C)C1=O | -2 | -6 | -3 | 47* | i | 14
COc1cc(C=C2C(=O)NC(=O)NC2=O)ccc1OCc1ccc([N+](=O)[O-])cc1 | 1 | -8 | 0 | 1 | nt | 1
Oc1cc2c(cc1O)[C@H]1c3ccccc3CN[C@@H]1CC2 | nt | nt | nt | nt | i | 90*
